Experimental data reported in PubChem BioAssay (EPA / NIEHS).
Inconclusive results are not listed. Calls of active or inactive are those of the source. Rule for the calls: active = hit-call score of the fitted dose curve at least 0.9, where 1 is the maximum; inconclusive = response in the unintended direction; inactive = score below 0.9.

Biological target: Retinoic acid receptor RXR-alpha (Homo sapiens) (UniProt P19793)
Assay: ATG_RXRa_TRANS: Attagene TRANS-FACTORIAL HepG2 Assay for human Retinoid X Receptor alpha (RXRa) (AID 2283012)
Experimental: ATG_TRANS is a cell-based, multiplexed-readout assay that uses HepG2, a human liver cell line, with measurements taken at 24 hours after chemical dosing in a 24-well plate.ATG_RXRa_TRANS is one of 30 assay component(s) measured or calculated from the ATG_TRANS assay. It is designed to make measurements of mRNA induction, a form of inducible reporter, as detected with fluorescence intensity signals by Reverse transcription polymerase chain reaction (RT-PCR) and Capillary electrophoresis technology.Data from the assay component ATG_RXRa_TRANS was analyzed into 1 assay endpoint. This assay endpoint, ATG_RXRa_TRANS, was analyzed in the positive analysis fitting direction relative to DMSO as the negative control and baseline of activity. Using a type of inducible reporter, measures of mRNA for gain-of-signal activity can be used to understand the reporter gene at the transcription factor-level as they relate to the gene RXRA. Furthermore, this assay endpoint can be referred to as a primary readout, because this assay has produced multiple assay endpoints where this one serves a reporter gene function. To generalize the intended target to other relatable targets, this assay endpoint is annotated to the nuclear receptor intended target family, where the subfamily is non-steroidal.
Human liver HepG2 cells are transiently transfected with multiple reporter transcription units (MRTUs) in 6-well plates using FuGene 6 reagent (Roche; 3 ml FuGene/1 mg DNA). The MRTU constructs are regulated by a cis-regulating element (promoter). […] A major difference between the CIS and TRANS system is that in CIS activities of endogenous TFs are measured, whereas the TRANS assay evaluates changes in activities of exogenous, chimeric NR-Gal4 proteins. […] At the end of 24 hour incubation, total RNA was isolated using TriZol reagent (Invitrogen). The isolated RNA is then reverse-transcribed using oligo(dT) primer and Mo-MLV reverse transcriptase (Invitrogen) with DNAse I (Ambion) treatment for 30 min. The one-tenth of the produced cDNA was amplified by PCR using Taq DNA polymerase (Invitrogen) and two reporter sequence-specific primers. The PCR products were fluorescently labeled by primer extension with 6-arboxyfluorescein (6-FAM) 5'-labeled reporter sequence-specific primer (2 min at 95 C, 20 s at 68 C and 10 min at 72 C) and these products were digested with 5U of HpaI (New England Biolabs) for 2h at 37 C. The fragments were purified using Qiaquick PCR columns (Qiagen), analyzed on an ABI 3130xL genetic analyzer (Applied Biosystems) with peak positions identified by using a set of X-rhodamine (ROX)-labeled MapMarker1000 molecular weight standards (BioVentures). The raw capillary electrophoresis data was processed using Attagraph software (Attagene).

Sequence of Retinoic acid receptor RXR-alpha (Homo sapiens) (P19793 whole entry, looked up): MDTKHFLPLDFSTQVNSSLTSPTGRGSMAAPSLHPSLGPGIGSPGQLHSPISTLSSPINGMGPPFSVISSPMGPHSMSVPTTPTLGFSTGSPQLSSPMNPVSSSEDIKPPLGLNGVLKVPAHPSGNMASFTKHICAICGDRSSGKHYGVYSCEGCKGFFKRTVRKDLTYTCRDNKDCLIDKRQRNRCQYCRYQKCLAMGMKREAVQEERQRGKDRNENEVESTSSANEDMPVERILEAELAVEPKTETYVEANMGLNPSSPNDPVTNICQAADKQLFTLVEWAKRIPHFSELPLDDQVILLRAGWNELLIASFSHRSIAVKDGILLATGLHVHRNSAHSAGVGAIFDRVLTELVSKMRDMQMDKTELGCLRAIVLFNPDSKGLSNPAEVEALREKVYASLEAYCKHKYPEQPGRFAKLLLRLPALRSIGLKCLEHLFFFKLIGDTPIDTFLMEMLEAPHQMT

outcome, inactive:
c1ccc2[nH]ccc2c1
Cc1ncc([N+](=O)[O-])n1C
CC1=CCC(O)(C(C)C)CC1 (stereo not given)
S=C(S)NCCNC(=S)S
CC(=O)Nc1ccccc1O
CC(=O)Nc1ccc(CC(=O)O)cc1
C=COCCOCCOCCOC=C
CC(C)=CCC/C(C)=C/COC=O
Cc1ccc(C=O)s1
C[C@H]1C[C@H]2[C@@H]3CCC4=CC(=O)C=C[C@]4(C)[C@@]3(F)[C@@H](O)C[C@]2(C)[C@@]1(O)C(=O)COP(=O)(O)O
Nc1nc2ccc([N+](=O)[O-])cc2s1
O=[N+]([O-])c1ccc(Nc2ccc(Nc3ccccc3)c(S(=O)(=O)O)c2)c([N+](=O)[O-])c1
COc1ccc(NC(=O)CC(C)=O)cc1
CC(=O)[C@H]1CC[C@H]2[C@@H]3CC=C4C[C@@H](O)CC[C@]4(C)[C@H]3CC[C@]12C
CC(C=O)Cc1ccc(C(C)C)cc1 (stereo not given)
Cc1ccc2ccccc2n1
BrC1CCC(Br)C(Br)CCC(Br)C(Br)CCC1Br (stereo not given)
CCCOCC(C)O (stereo not given)
C[C@H]1C[C@@H]2[C@H]([C@@H](O)C[C@@]3(C)[C@H]2CC[C@]3(O)C(=O)CO)[C@@]2(C)C=CC(=O)C=C12
CCCCCCCCCC=O
NCCCCCCN
CC(C)Oc1ccccc1O
C=C(C)C(=O)OCc1ccccc1
O=P(c1ccccc1)(c1ccccc1)c1ccccc1
COC(=O)C1=C(C)NC(C)=C(C(=O)OCCN(C)Cc2ccccc2)C1c1cccc([N+](=O)[O-])c1 (stereo not given)
CN(C)CCCN
Clc1ccc2c(c1)C(N1CCNCC1)=Nc1ccccc1O2
CC(C)=CCC[C@](C)(O)[C@@H]1CC=C(C)CC1
CCOC(=O)c1ccccc1OC
O=Cc1ccc(Cl)c([N+](=O)[O-])c1
CC(C)(N)CO
CCCCC(CC)COCCC#N (stereo not given)
Cc1ccc(O)c(C(C)(C)C)c1
Clc1nc(C(Cl)(Cl)Cl)c(Cl)c(Cl)c1Cl
Nc1cccc(S(=O)(=O)c2cccc(N)c2)c1
CCCCN
Cc1ccccc1C=O
NNc1nc(-c2ccc(N)cc2)cs1
C=C(C)C(=O)NCCCN(C)C
Cc1cccc(C)c1C
